We go through 39 compounds from PubChem BioAssay (NCI).

About 83,000 compounds went through this panel and 20% of them were active in at least one assay; those are over-represented in the sample as a whole.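 Results are percent growth after 48 hours of single-concentration exposure. 100 means growth as in untreated cells, lower positive values show inhibition; negative values down to -100 show cell death.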 Unmarked numbers belong to inactive results. The source made the active and inactive calls. Rule for the calls: active = growth percent below 10; inactive = the rest.

For one experiment, the system named is SW-620 colon. The experiment in a line: NCI-60 one-dose screen, 48 h (100 = growth as untreated, 0 = no growth, -100 = all killed). The note with it: 10 µM unless noted.
For the compound `CC1(C)CC(=O)C2=C(C1)C(c1ccc(Cl)cc1)n1ncc(C#N)c1N2` (centres undefined), the growth was 99.3%. As to `CCOC(=O)C1=C(CCl)N(C)C(=O)NC1c1ccc2c(c1)OCO2` (centres undefined), the growth was 8.16% (active). On the same count and under the same terms, to `COc1ccc(-c2cc(C(=O)N3N=C(c4ccc(N)cc4)CC3c3ccc(Cl)cc3)c3ccccc3n2)cc1` (centres undefined) belongs 29.2%. Take `Cn1cc(-c2csc(-c3cn(C)c4ccccc34)n2)c2cnccc21`: the growth was -47.6% (active). Consider `CC(C)c1ccc2c(c1)CC[C@H]1[C@](C)(C(=O)OCC#CCN3CCCC3)CCC[C@]21C`, for which the growth was 84.6%. For `Cc1cc(=O)n(C(=S)Nc2ccc(Cl)cc2)c2cc(O)ccc12`, the growth was 110%. Still for that read-out and setting: to `O=C1Nc2ccc(Cl)cc2/C1=C/c1ccc[nH]1` belongs 112%; to `COc1nc(/C=C\Nc2ccc3c(c2)OCCOCCOCCOCCO3)nc(OC)n1`, 94%. Take `CC1=C2CC/C(C)=C/CC[C@]3(C)O[C@H]3CC/C(C)=C/[C@H]2OC1`: the growth was 107%. On to `CCN1C(=O)N(CC)C2C1NN=c1s/c(=C\c3ccc(OC)cc3)c(=O)n12` (centres undefined), for which the growth was 22.8%. `Cc1nn(C)c2ncnc(N/N=C/c3cccc(O)c3O)c12`: the growth is 26.7%. Take `CC(C)C1C2=C(NCCN1C(=O)c1ccncc1)C(C)(C)N(Cc1ccccc1)C2=O` (centres undefined): the growth was 105%.

In the case of `CN(C)c1ccc(C(=S)c2ccc(N(C)C)cc2)cc1`, the growth is 43.9%. On to `CSc1ccc(N2C(=N)C(=S)N(c3ccc(C)cc3)C2=O)cc1`, for which the growth was 103%. Still for that read-out and setting: to `CCOC(=O)C/C(=N\Nc1cc(=O)[nH]c2ccc(C)cc12)C(=O)OCC` belongs 94.8%; to `Clc1ccc(Nc2ncc(Cc3cccc(Cl)c3Cl)s2)cc1`, 101%; to `CCOC(=O)c1nnn(-c2no[n+]([O-])c2-c2ccc(OC)cc2)c1COc1cccc2cccnc12`, 26%.

As to `NC(=O)c1ccccc1OCC(=O)Nc1ccc(Cl)c(Cl)c1`, the growth is 102%.

In the case of `C=C1CC[C@@H]2C(C)(C)[C@H](O)CC[C@@]2(C)[C@@H]1COc1ccc2ccc(=O)oc2c1`, the growth was 89.5%. The same measure, in the same setting: to `O=S(Nc1ccccc1)c1ccc(Cl)cc1` (centres undefined) belongs 86.8%; to `COc1cccc(-c2cn3nc(-c4cn(C)c5ccccc45)sc3n2)c1`, 89.7%; to `COc1cc2c(cc1-c1c(C)noc1C)ncc1nc(CN3CCOCC3)n([C@H](C)COC(F)F)c12`, 62.9%. Consider `CN1c2ccccc2S(=O)(=O)n2c(SCC(=O)Nc3nc4ccc(F)cc4s3)nnc21`, for which the growth was 107%. For `O=S(=O)(Nc1cc(Sc2nc3ccccc3s2)c(O)c2ccccc12)c1ccc2ccccc2c1`, the growth was 108%. `Cn1c(C#N)ccc1-c1ccc(F)c(NC(=O)c2ccc(F)cc2)c1`: the growth was 44.9%.

A further experiment deals with MCF7 breast. The experiment is described as above. The note with it: 10 µM unless noted.
With `CN(C)CCCNC(=O)c1cncnc1Nc1ccc2c(ccn2Cc2cccc(F)c2)c1`, the growth is 71.4%. Take `CCOC(=O)/C(=C(/C)NCC(C)C)c1cc(O)c(O)c2c(C)cc(=O)[nH]c12`: the growth was 29.4%. Regarding `COc1ccc(Nc2ncc(C#N)c(NCCCNC(=O)C3CCC3)n2)cc1`, the growth is 63.7%. On to `C=C1SC(=Nc2ccccc2Cl)N(C(=O)c2sc3ccccc3c2Cl)C1(C)C`, for which the growth was 21.2%. Still for that read-out and setting: to `CN1CC(c2ccc(Br)cc2)C(C(=O)c2ccc(Br)cc2)C12C(=O)Nc1ccccc12` (centres undefined) belongs 62.4%; to `CC(C)Cc1nc(Nc2ccccc2)[nH]c(=O)c1C#N`, 53.4%.

With `CC(C)(C)c1ccc(S(=O)(=O)Oc2ccc(-c3sc4cc(OS(=O)(=O)c5ccc(C(C)(C)C)cc5)ccc4c3C(=O)c3ccc(OCCN4CCCCC4)cc3)cc2)cc1`, the growth was 96.8%.

Regarding `Nc1ncccc1O`, the growth is 68.6%. In the case of `COc1cc(C[C@H]2COc3cc(O)cc(O)c3C2=O)ccc1O`, the growth was 22.6%. On to `CCN(CC)C(=O)CC1=C(C)/C(=C/c2[nH]c(-c3ccc[nH]3)cc2OC)N=C1C`, for which the growth was 19.3%. Same read-out and setting: as for `COc1ccc(C2CC(c3ccccc3)=NN2C(=O)c2cc(OC)c(OC)c(OC)c2)cc1O` (centres undefined), the figure is 20.3%. The same measure, in the same setting: as for `C[C@@H]1CN(c2cnc(C(=O)Nc3cc(F)cc4cccnc34)cn2)C[C@H](C)N1`, the figure is 9.07% (active); as for `O=C(Nc1cc(Cl)ccc1O)c1ccccc1Nc1ccnc(C(F)(F)F)c1`, 8.95% (active); as for `O=c1ccc2ccc(OCCN3CCCCC3)cc2o1`, 106%.

For `CC1(C)CC(=O)C2=C(C1)C(c1ccc(Cl)cc1)n1ncc(C#N)c1N2` (centres undefined), the growth was 95.4%.

Regarding `CCOC(=O)C1=C(CCl)N(C)C(=O)NC1c1ccc2c(c1)OCO2` (centres undefined), the growth is 51.8%.

For `COc1ccc(-c2cc(C(=O)N3N=C(c4ccc(N)cc4)CC3c3ccc(Cl)cc3)c3ccccc3n2)cc1` (centres undefined), the growth is 13.9%. On the same count and under the same terms, to `Cn1cc(-c2csc(-c3cn(C)c4ccccc34)n2)c2cnccc21` belongs 10.5%. For the compound `CC(C)c1ccc2c(c1)CC[C@H]1[C@](C)(C(=O)OCC#CCN3CCCC3)CCC[C@]21C`, the growth was 73.9%. The same measure, in the same setting: as for `Cc1cc(=O)n(C(=S)Nc2ccc(Cl)cc2)c2cc(O)ccc12`, the figure is 98.7%. On to `O=C1Nc2ccc(Cl)cc2/C1=C/c1ccc[nH]1`, for which the growth was 16.2%. Take `COc1nc(/C=C\Nc2ccc3c(c2)OCCOCCOCCOCCO3)nc(OC)n1`: the growth is 93%.

For the compound `CC1=C2CC/C(C)=C/CC[C@]3(C)O[C@H]3CC/C(C)=C/[C@H]2OC1`, the growth is 105%. As to `CCN1C(=O)N(CC)C2C1NN=c1s/c(=C\c3ccc(OC)cc3)c(=O)n12` (centres undefined), the growth was 14.4%.

As for `Cc1nn(C)c2ncnc(N/N=C/c3cccc(O)c3O)c12`, the growth is 15%.

In the case of `CC(C)C1C2=C(NCCN1C(=O)c1ccncc1)C(C)(C)N(Cc1ccccc1)C2=O` (centres undefined), the growth is 95.5%. With `CN(C)c1ccc(C(=S)c2ccc(N(C)C)cc2)cc1`, the growth is 46.4%.

With `CSc1ccc(N2C(=N)C(=S)N(c3ccc(C)cc3)C2=O)cc1`, the growth was 85.4%. For the compound `CCOC(=O)C/C(=N\Nc1cc(=O)[nH]c2ccc(C)cc12)C(=O)OCC`, the growth is 94.8%. As for `Clc1ccc(Nc2ncc(Cc3cccc(Cl)c3Cl)s2)cc1`, the growth is 90.9%.

Take `CCOC(=O)c1nnn(-c2no[n+]([O-])c2-c2ccc(OC)cc2)c1COc1cccc2cccnc12`: the growth is 15.2%. Still for that read-out and setting: as for `NC(=O)c1ccccc1OCC(=O)Nc1ccc(Cl)c(Cl)c1`, the figure is 79.7%.

With `C=C1CC[C@@H]2C(C)(C)[C@H](O)CC[C@@]2(C)[C@@H]1COc1ccc2ccc(=O)oc2c1`, the growth is 53.9%. For `O=S(Nc1ccccc1)c1ccc(Cl)cc1` (centres undefined), the growth is 101%.

Turning to `COc1cccc(-c2cn3nc(-c4cn(C)c5ccccc45)sc3n2)c1`, the growth was 79.5%. In the case of `COc1cc2c(cc1-c1c(C)noc1C)ncc1nc(CN3CCOCC3)n([C@H](C)COC(F)F)c12`, the growth is 13.2%. Take `CN1c2ccccc2S(=O)(=O)n2c(SCC(=O)Nc3nc4ccc(F)cc4s3)nnc21`: the growth was 88.2%. For the compound `O=S(=O)(Nc1cc(Sc2nc3ccccc3s2)c(O)c2ccccc12)c1ccc2ccccc2c1`, the growth was 81.7%. In the case of `Cn1c(C#N)ccc1-c1ccc(F)c(NC(=O)c2ccc(F)cc2)c1`, the growth is 49.4%.
